# Screening data: PubChem, National Center for Advancing Translational Sciences (NCATS)
# Hits are enriched below; roughly 21% of the tested compounds scored in any of these assays.
# Pf growth 48h = inhibits P. falciparum growth in the first generation, 48 h; P. falciparum luciferase growth in erythrocytes, 48 h; Potency, µM (titrated, usually from 28.7 µM), for inactives: top-dose activity change, negative = inhibition, most hits filed as inhibitors; hit rate 5.9% among 310,000; note: potency is the fitted concentration of half-maximal effect; % is set by controls: 0 for no effect and ±100 for the full control effect
#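 Luciferase-expressing P. falciparum in infected erythrocytes (2% hematocrit, 0.1% parasitemia final) in RPMI 1640/0.5% Albumax were exposed to compound for 48 hours at 37 C, 5% CO2; growth read as luminescence.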
# FBPA Giardia inh = Giardia lamblia aldolase inhibition; A8B2U2; purified Giardia FBPA; Potency, µM (series often up to 59.6 µM), without a hit: at the highest dose activity, negative = inhibition, hits mostly inhibitors; hit rate 0.71% among 290,000; AID 2451; note: potency is the fitted concentration of half-maximal effect; % is set by controls: 0 for no effect and ±100 for the full control effect; nearly all actives have a fitted effect of over 55% in size
# Target sequence (A8B2U2 whole entry, looked up): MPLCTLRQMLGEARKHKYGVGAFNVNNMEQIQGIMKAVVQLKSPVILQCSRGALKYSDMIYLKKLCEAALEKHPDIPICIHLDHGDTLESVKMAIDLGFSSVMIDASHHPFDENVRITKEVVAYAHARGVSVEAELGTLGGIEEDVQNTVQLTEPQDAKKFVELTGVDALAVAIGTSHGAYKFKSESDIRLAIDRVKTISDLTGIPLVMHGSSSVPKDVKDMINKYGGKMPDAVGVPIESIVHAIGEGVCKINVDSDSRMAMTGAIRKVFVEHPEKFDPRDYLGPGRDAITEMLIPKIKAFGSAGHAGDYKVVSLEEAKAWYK
#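 Giardia FBPA (40 nM reagent) was preincubated 10 min at RT with compound (up to 57.5 uM final), then substrate plus GAPDH/TPI/NAD/arsenate coupling system with diaphorase/resazurin was added; resorufin fluorescence (525/598 nm) was read after 20 min.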
# NS1 inh = blocks influenza NS1 protein function. Potency, µM (titrated, usually from 46.1 µM), inactives show at the top dose activity, positive = more growth. hit rate 0.4% among 270,000. AID 2326; calls by dose curve; note: potency is the fitted concentration of half-maximal effect; actives are rising curves; nearly all actives have a fitted effect of over 50% in size
#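 Compounds were scored for reversing the slow growth caused by influenza A NS1 in S. cerevisiae, measured by optical density at 600 nm. Assay medium contained 2% galactose at pH 6.0; NS1-free yeast of the same strain were the positive control.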
# Shiga inhibitor = blocks Shiga toxin action in Vero cells. Vero cells, Shiga toxin protein synthesis inhibition reporter. inhibition, % at 38.7 µM. hit rate 9.2% among 290,000. AID 2315; in the data active = inhibition mostly above about 28%, no sharp cut-off; inactive = mostly below about 43%; note: 0% is about no effect
# CHX counter = affects cycloheximide protein synthesis inhibition readout, counter-screen. cell reporter, cycloheximide protein synthesis inhibition counterscreen. max response, %. hit rate 12% among 300,000. AID 2314; in the data active = max response mostly above about 13%, no sharp cut-off; inactive = mostly below about 14%; note: read at 38.3 µM for the half of the compounds with a filed dose; 0% is about no effect
# Pf growth 96h = P. falciparum growth inhibition at 96 hours; hit rate 6.9% among 320,000; P. falciparum luciferase reporter growth, 96 h; Potency, µM (titrated, usually from 28.7 µM), for inactives: top-dose activity change, negative = inhibition, usual class: inhibitors; note: potency is the fitted concentration of half-maximal effect; % is set by controls: 0 for no effect and ±100 for the full control effect
#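 Compounds incubated with erythrocytes infected by luciferase-expressing P. falciparum (2% hematocrit, 0.05% parasitemia final) for 96 hours, 37 C in 5% CO2. Growth inhibition scored as decreased luciferase luminescence.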
# Starred values were filed as active, the others as inactive; i = inactive; u = inconclusive; x = not tested or not shown; [ ] = another dose, or the depositor's remark. Unless noted, calls come from the whole dose curve; as a rule, active = well fitted curve in the direction sought with a large enough effect; inconclusive = small, poorly fitted or top-dose-only effect, or another doubt; inactive = no such curve, though single readings can be large; an effect the other way counts as inactive or inconclusive.
SMILES,Pf growth 48h,FBPA Giardia inh,NS1 inh,Shiga inhibitor,CHX counter,Pf growth 96h
N#Cc1ccc2c(c1)N(CCCN1CCC(O)CC1)c1ccccc1S2,u,3%,x,x,x,u
Cc1ncc([N+](=O)[O-])n1CCOC(=O)NC(Nc1ccc(F)cc1)C(Cl)(Cl)Cl (stereo not given),8.3µM*,5%,-1%,-4,-3,6.6µM*
CC(C)c1ccc(N=Cc2c(O)c3ccccc3oc2=O)cc1,0%,-6%,8%,64*,60*,-3%
CCO[C@@H]1OC(C(=O)NC2CC2)=C[C@H](c2c[nH]c3ccccc23)[C@H]1CCCO,-12%,1%,-1%,52*,11,u
COc1cccc(/C=N/NC(=O)C[n+]2ccccc2)c1O,u,-27%,9%,-1,-1,5.9µM*
Cc1ccc(C(=O)N2CCN(c3ccccc3O)CC2)cc1S(=O)(=O)N1CCCCC1,13µM*,x,x,x,x,-103%
COc1cccc(C(=O)Nc2ccc(NC(=O)c3ccco3)nc2)c1,225%,1%,-56%,194*,63*,x
O=S(=O)(Nc1ncccn1)c1ccc(NC(=S)NCCc2ccccc2)cc1,u,10%,x,27,-4,-13%
COc1cccc(-c2nc3ccc(C(=O)NC(C)Cc4cccnc4)cc3o2)c1 (stereo not given),57%,5%,-6%,28*,29*,17%
CCC1=C2CC[C@H]3C(=O)NC(=O)[C@H]3[C@H]2[C@@]2(Cc3ccccc3)C(=NCC(=O)OC)OC(=O)N2C1=O,35%,4%,2%,-8,-5,0%
O=C(Nc1ccc(S(=O)(=O)N2CCCC2)cc1)c1cc(F)c(F)cc1Cl,-11%,x,-10%,-25,16,-1%
C=CCN(C(=O)C1CSC2(C)CCC(=O)N12)c1nc(-c2ccccc2)cs1 (stereo not given),12µM*,x,x,x,x,u
Cc1ccc2c(c1)c1nc3ccccc3nc1n2C,0%,0%,-29%,22,19*,2%
Cc1cccc(C(=O)NCC(=O)NC(C)c2ccc(-n3ccnc3)cc2)c1 (stereo not given),9%,x,x,x,x,5%
COC(=O)c1ccccc1NC(=O)c1cc2ccccc2o1,0%,6%,-8%,40,17,-14%
Cc1ccc(-c2nc3ccc(Cl)cc3n2OC(=O)N(C)C)cc1,u,-25%,-4%,124*,36,x
COc1ccc(N2CCN(C(=O)c3ccc(Cn4c(=S)[nH]c5ccc(N6CCOCC6)cc5c4=O)cc3)CC2)cc1,u,0%,x,87*,40*,38%
CC(C)Oc1cccc(C(=O)NC(=S)Nc2cccc(C(F)(F)F)c2)c1,57%,-10%,6%,13,-4,65%
CN(C)S(=O)(=O)c1ccc(C(=O)Nc2nnc(SCC(=O)NCC3CCCO3)s2)cc1 (stereo not given),4%,x,4%,-19,-4,u
CCC(=O)Nc1ccc(NC(=O)c2c(C)nc3ccccn23)cc1,25%,-1%,-3%,10,-4,74%
O=C(COc1ccc(Br)cc1)N1CCc2ccccc2C1,-20%,-7%,-49%,24,10,u
O=C(CN(Cc1ccc(F)cc1)S(=O)(=O)c1ccccc1)N1CCCCC1,u,-5%,-10%,-2,-4,4.1µM*
Cc1ccc(S(=O)(=O)/N=C2\CN(C)C(=O)N2C)cc1,5%,3%,19%,-17,-7,4.7µM*
O=C(c1csnn1)N1CCC[C@@]2(CCN(C(c3ccccc3)c3ccccc3)C2)C1,x,6%,x,x,x,x
Cc1csc(NC(=O)CSc2nnc(NC(=O)COc3ccc(Cl)cc3)s2)n1,3%,3%,19%,8,1,-8%
SMILES,Pf growth 48h,FBPA Giardia inh,NS1 inh,Shiga inhibitor,CHX counter,Pf growth 96h
CCCN(CCC)C(=O)CSc1nc2ccccc2c(=O)n1C1CCCC1,u,-4%,-63%,-2,-2,39%
COC(=O)c1c(C(=O)OC)c(-c2cccc(Cl)c2)n2c1CS(=O)C2 (stereo not given),u,-1%,x,10,1,29%
COC(=O)C1CSc2[nH]c(=O)sc2C1c1ccc(OC)c(OC)c1 (stereo not given),10µM*,x,1%,4,0,u
O=C1NC(c2ccc(Cl)cc2)Oc2ccccc21 (stereo not given),2%,-1%,11%,1,1,u
Cc1ccc(-c2nc3ccccc3s2)cc1S(=O)(=O)N1CCCC1,x,0%,15%,43,30*,u
C=CCc1cccc(CNc2nc3ccccc3n2C(C)C)c1O,4.7µM*,-8%,2%,18,-4,u
CC(=Nc1ccccc1)C1=C(O)CSC1=O,x,-9%,5%,49,32*,0%
C=CCn1c(SCC(=O)Nc2ccc(OC)cc2)nnc1-c1cnccn1,13%,x,13%,-5,-1,u
COc1cccc(NC(=O)C(=O)NCCCN2CCCC2=O)c1,85%,x,x,x,x,92%
CCOc1ccccc1N(CC(=O)Nc1ccccc1C(=O)N1CCOCC1)S(C)(=O)=O,3%,x,7%,21,-1,10µM*
COc1ccc(CCn2c(C3CCCCC3)nc3c(c(=O)c4ccccc4n3C)c2=O)cc1,u,-1%,0%,-2,-3,u
CC(=O)NC(c1ccccc1)c1cc(Cl)c2cccnc2c1O (stereo not given),0.83µM*,23%,-125%,-13,-1,u
CC1=CC(C)(C)Nc2ccc(OC(=O)C(C)N3C(=O)c4ccccc4C3=O)cc21 (stereo not given),13µM*,-1%,30%,-36,1,u
C#CCOCCOCCOCCNc1nc(N2CCOCC2)nc(N2CCN(C(=O)[C@H](Cc3ccc(O)cc3)n3cc([C@@H](N)C(C)CC)nn3)CC2)n1 (stereo not given in full),u,6%,2%,-4,1,9.3µM*
C/C(=N\NC(=O)C(=O)Nc1cc(C)ccc1C)c1ccncc1,11%,5%,-2%,-3,1,2%
CCN(CC)C[C@@H](O)CN1CCCCc2nc(C)c(C)cc21,x,-16%[12.9 µM],x,x,x,x
CCn1c(O)c(N=NC(=O)C(O)c2ccccc2)c2ccccc21 (stereo not given),1%,-3%,-2%,31,1,31%
Cc1ccc(NC(=O)CN2CCCC2)cc1,-3%,-21%,-1%,x,3,5%
